Screening results as filed in PubChem BioAssay.
CYP2C19 inhib – blockers of cytochrome P450 2C19 activity – biochemical, luminescence, ADME assay, primary screen; AID 778, 2007; P33261; inhibition, % at 5 µM; 21% of 96,000 active; CYP2C19 Supersomes, luciferin-H EGE luminescence, 30 min;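 active means CYP2C19 inhibition above a set limit at 5 µM in the primary screen, cut at about 50% in these data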;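 further: plate controls were negative control wells for no effect and 2.5 mM tranylcypromine positive control for full effect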
CYP2C19 act – human CYP2C19 activators, primary screen, biochemical, luminescence; recombinant CYP2C19, luciferin-H EGE luminescence; hits give high values; 0 = fully inhibited enzyme, 1 = untreated enzyme; 96,000 tested, under 10 active; AID 1025, 2008; activation factor at 5 µM;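 active means activation factor of at least 2 at 5 µM in the primary screen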;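 further: 0 = wells with 2.5 mM tranylcypromine and 1 = vehicle-only wells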
Cav32 inh – Cav3.2 calcium influx blockers – cell-based, Fluo-4 calcium fluorescence, FDSS, MLSMR library, primary screen; Voltage-dependent T-type calcium channel subunit alpha-1H (Homo sapiens), O95180; Cav3.2-expressing cells; hits give low values; B-score at 10 µM; 4% of 100,000 active; AID 449739, 2010;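 active means single-dose well whose peak fluorescence ratio is a statistical outlier from its plate by either plate-standardised score or position-corrected B-score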
CYP2C9 activ – human CYP2C9 activators, primary screen, biochemical, luminescence | recombinant CYP2C9, luciferin-H conversion; hits give high values; factor 1 = untreated enzyme, 0 = blocked | activation factor at 5 µM | AID 1024, 2008 | 1.4% of 96,000 active | Cytochrome P450 2C9 (Homo sapiens), P11712;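 active means activation factor of 2 or more for CYP2C9 at a 5 µM dose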;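 further: 0 = sulfaphenazole-blocked wells and 1 = vehicle-only wells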
Target sequence (P11712 whole entry, looked up): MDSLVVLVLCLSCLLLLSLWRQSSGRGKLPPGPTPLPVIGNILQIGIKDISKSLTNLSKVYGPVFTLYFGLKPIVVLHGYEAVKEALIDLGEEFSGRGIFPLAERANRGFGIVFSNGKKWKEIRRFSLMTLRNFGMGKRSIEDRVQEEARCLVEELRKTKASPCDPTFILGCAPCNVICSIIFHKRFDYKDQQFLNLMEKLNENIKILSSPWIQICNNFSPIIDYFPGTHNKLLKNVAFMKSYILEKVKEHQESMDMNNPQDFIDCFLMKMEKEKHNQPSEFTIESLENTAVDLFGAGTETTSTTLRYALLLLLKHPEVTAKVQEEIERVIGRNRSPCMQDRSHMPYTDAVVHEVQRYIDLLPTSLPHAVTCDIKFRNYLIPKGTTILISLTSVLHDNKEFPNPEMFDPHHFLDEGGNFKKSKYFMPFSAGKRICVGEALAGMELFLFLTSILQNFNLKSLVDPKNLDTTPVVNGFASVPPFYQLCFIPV
CYP2C9 inhib – blockers of cytochrome P450 2C9 activity – biochemical, luminescence, ADME assay, primary screen; 20% of 96,000 active; AID 777, 2007; CYP2C9 Supersomes, luciferin-H conversion; inhibition, % at 5 µM;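 active means blocking of liver enzyme CYP2C9 beyond about 50% at 5 µM, limit read from the data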
* hit, by the source's call; . = not tested or not shown. Only some compounds are listed: those with a hit (about 27% of all), similar ones and a draw of the others.

SMILES	CYP2C19 inhib	CYP2C19 act	Cav32 inh	CYP2C9 activ	CYP2C9 inhib
COc1ccc(CC(=O)Nc2c3c(nn2-c2cccc(C)c2C)CS(=O)C3)cc1 (configuration not stated)	94.3*	0.1	0.386	0.6	38.4
CCOC(=O)Nc1nnc(-c2ccccc2OC)s1	.	.	-0.443	.	.
O=C(Cc1cc(=O)[nH]c(=O)[nH]1)N1CCC(Cc2ccccc2)CC1	.	.	0.08	.	.
O=C(CCc1ccccc1)NC(NC(=S)Nc1cccc(Cl)c1)C(Cl)(Cl)Cl (configuration not stated)	.	.	-2.1	.	.
O=C(OCCCN=C1NS(=O)(=O)c2ccccc21)C1CC(=O)N(c2ccc(Cl)cc2)C1 (configuration not stated)	.	.	1.66	.	.
O=C(COc1ccccc1)Nc1nc(-c2ccc(S(=O)(=O)N3CCOCC3)cc2)cs1	23.6	0.8	-1.69	0.2	77.6*
O=C(c1ccco1)n1nc(-c2ccco2)nc1SCc1ccccc1	35.0	0.7	-0.12	0.8	17.7
Cn1cccc1Cc1nnc(SCC(=O)NCC2CCCO2)n1-c1ccc(F)cc1 (configuration not stated)	2.4	1	1.47	0.9	10.5
CCC1=C(OC(=O)N(CC)CC)N2C(=O)OC(=NCCOC)[C@]2(Cc2ccccc2)[C@H]2C1=CC[C@H]1C(=O)N(C)C(=O)[C@H]12	.	.	0.0336	.	.
N#CCSc1nnc2sc3ccccc3n12	3.6	1	0.242	1.5	-52.9
COc1ccc(-n2c(Cc3cccn3C)nnc2SCC(=O)N2CCCc3ccccc32)cc1	36.4	0.6	-2.39	1	1.6
Cc1nc(Cl)c(C#N)cc1-c1ccccc1	85.9*	0.1	-1.5	0.8	19.6
Cc1cc(C)nc(NS(=O)(=O)c2ccc(NC(=S)NC(=O)CC(C)C)cc2)n1	.	.	1.13	.	.
CN(Cc1ccccc1)C(=O)c1cccc(N2C(=O)NC3CC2(C)Oc2ccccc23)c1 (configuration not stated)	21.4	0.8	-1.26	0.8	17.6
Cc1nc(SCC(=O)c2ccccc2)n[nH]1	37.6	0.6	0.182	0.5	52.2*
CCN(CC)C(=O)C(Cc1ccccc1)N1C(=O)c2ccccc2C1=O (configuration not stated)	66.6*	0.3	-0.314	0.5	52.8*
Cc1c(C(=O)N(C)C)sc(NC(=O)c2cc([N+](=O)[O-])cc([N+](=O)[O-])c2)c1C#N	0.1	1	-1.72	0.5	47.3
O=C(NCCc1c[nH]c2ccccc12)C(F)(F)C(F)F	72.3*	0.3	0.169	0.7	27.1
Clc1ccc(CSc2nc3ccncc3[nH]2)cc1	97.8*	0	0.173	0.1	88.8*
Cc1ccc(C2CC(=O)Nc3cc4c(cc32)OCO4)o1 (configuration not stated)	84.0*	0.2	-0.575	0.7	26.5
Cc1ccc(CN2CCN(CC(=O)NC(C)CCc3ccccc3)C2=O)cc1 (configuration not stated)	58.2*	0.4	-5.7*	0.3	66.6*
CCCCSc1nnc(-c2c[nH]c3ccccc23)n1C	56.2*	0.4	0.405	1	-1.3
CC(NS(=O)(=O)c1ccc(OCC(=O)N2CCOCC2)cc1)c1ccccc1 (configuration not stated)	.	.	-0.463	.	.
CS(=O)(=O)NCCOc1ccc(S(=O)(=O)N2CCCc3ccccc32)cc1	75.1*	0.2	-0.994	2.1*	-110.9
Cc1ccccc1NC(=O)CSc1nnc(-c2ccco2)c(-c2ccco2)n1	49.8	0.5	1.31	0.2	76.8*
SMILES	CYP2C19 inhib	CYP2C19 act	Cav32 inh	CYP2C9 activ	CYP2C9 inhib
COc1cc(/C=C2/N=C(c3ccccc3F)OC2=O)cc(Cl)c1OS(C)(=O)=O	14.9	0.9	0.387	0.7	26.5
COc1ccccc1N1CCN(Cc2nc(N)nc(Nc3ccc(C)cc3)n2)CC1	48.6	0.5	-2.99	1	0.9
CC(C)C(=O)NC(=S)Nc1ccc(S(=O)(=O)NC(C)(C)C)cc1	37.0	0.6	-1.07	0.5	50.0*
CC1CCc2cc(F)ccc2N1C(=O)CN1C(=O)c2ccccc2C1=O (configuration not stated)	33.1	0.7	0.0719	0.7	33.9
COc1cccc(C2/C(=C(/O)c3ccccc3)C(=O)C(=O)N2CCCC(=O)O)c1 (configuration not stated)	9.1	0.9	1.41	0.9	6.6
CCCCCC(=O)N1CCN(CCN=CC2=C(O)CC(c3ccc(OC)c(OC)c3)CC2=O)CC1 (configuration not stated)	40.2	0.6	0.0894	0.4	64.5*
Cc1nn(Cc2c(Cl)cccc2Cl)c(Cl)c1/C=C/C(=O)OCC(=O)NCC(F)(F)F	-24.1	1.2	0.458	1	3.9
O=C(CSc1nc2ccccc2n1Cc1ccccc1)N/N=C/c1ccco1	55.5*	0.4	-3.99*	0.5	48.7
CC(C)(C)NC(=O)CC(c1ccccc1)c1ccccc1O (configuration not stated)	89.7*	0.1	0.0118	0	96.2*
Cc1nc2c(C(=O)NCc3ccc4c(c3)OCO4)c[nH]n2c(=O)c1Cl	-12.0	1.1	1.57	0.2	77.2*
Cc1cc(NC(=O)c2cc(-c3ccccc3)on2)n(-c2ccccc2)n1	-22.0	1.2	0.519	1.1	-11.9
CCn1c(C)nc2cc(C(=O)OC(C(F)(F)C(F)F)C(F)(F)C(F)F)ccc21	48.3	0.5	.	0.5	53.9*
CCc1c(C)nc2ncnn2c1N1CCCC(C(=O)Nc2cc(F)ccc2C)C1 (configuration not stated)	23.4	0.8	0.0201	0.2	84.6*
COc1ccc(-c2n[nH]c3c2C(c2ccc(OC)c(OC)c2)N(c2ccccc2)C3=O)cc1 (configuration not stated)	34.2	0.7	-5.6*	0.6	43.3
CCc1c(C(=O)NNC(=S)NCC(C)C)csc1C	12.8	0.9	0.0958	1.1	-5.8
O=C(Nc1ccccc1N1CCOCC1)c1ccc2ccccc2n1	38.8	0.6	0.541	0.6	38.6
CC(=O)c1cccc(NC(=O)C2CCN(S(=O)(=O)c3cccs3)CC2)c1	91.6*	0.1	.	0.3	68.3*
Cc1nc2c(C(=O)N3CCCCC3)cnn2c(C)c1Cc1ccccc1F	78.7*	0.2	-0.124	0.9	9.8
COc1ccc(C(=O)NCCn2cc(SCC(=O)Nc3cc(C)on3)c3ccccc32)cc1OC	56.0*	0.4	-0.547	0.6	45.0
O=C(CSc1nnnn1-c1cccc2c1CCCC2)N1CCCCC1	.	.	-0.852	.	.
COc1ccc(N=c2sc3ccccc3n2C)cc1	51.3*	0.5	-0.112	0.7	28.7
Cc1cc(O)c(C(C[N+](=O)[O-])c2ccc(Cl)cc2Cl)c(=O)o1 (configuration not stated)	77.1*	0.2	0.924	0	97.6*
N#Cc1cc2ccccc2nc1SCC(=O)Nc1ccc(S(=O)(=O)N2CCCC2)cc1	37.5	0.6	-1.49	0.1	89.6*
O=C(Nc1ccc(Cl)cc1)c1cccnc1N1CCCCC1	79.4*	0.2	-2.95	0.2	78.4*
COc1ccccc1CNC(=O)COc1ccccc1OC	97.2*	0	-0.396	3.4*	-240.8
